An excerpt weighted towards active compounds, which were near 11% of everything screened.
CBFb RUNX1 block: inhibitors of human CBF-beta and RUNX1 interaction | Q01196+Q13951 | AlphaScreen CBFb-His/RUNX1-biotin binding, biochemical | Potency, µM (titrated, usually from 59.8 µM), usual class: inhibitors | 230,000 tested, under 10 active
Target sequence (Q01196 whole entry, looked up): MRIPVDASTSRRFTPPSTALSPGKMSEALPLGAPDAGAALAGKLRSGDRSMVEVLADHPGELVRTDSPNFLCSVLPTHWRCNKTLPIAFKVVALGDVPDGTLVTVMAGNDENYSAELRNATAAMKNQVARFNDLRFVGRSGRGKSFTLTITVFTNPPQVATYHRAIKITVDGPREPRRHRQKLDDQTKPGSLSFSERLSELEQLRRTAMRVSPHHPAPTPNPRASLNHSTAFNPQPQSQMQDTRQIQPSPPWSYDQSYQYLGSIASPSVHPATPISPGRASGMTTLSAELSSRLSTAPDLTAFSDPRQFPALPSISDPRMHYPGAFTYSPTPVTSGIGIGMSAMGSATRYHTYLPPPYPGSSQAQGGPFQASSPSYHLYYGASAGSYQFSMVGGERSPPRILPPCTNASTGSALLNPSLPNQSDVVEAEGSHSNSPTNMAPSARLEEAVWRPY
Target sequence (Q13951 whole entry, looked up): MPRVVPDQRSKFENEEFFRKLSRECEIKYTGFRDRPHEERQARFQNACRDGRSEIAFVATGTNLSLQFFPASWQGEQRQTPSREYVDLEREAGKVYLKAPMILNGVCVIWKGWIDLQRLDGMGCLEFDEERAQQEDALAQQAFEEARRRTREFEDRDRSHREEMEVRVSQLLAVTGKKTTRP
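Interaction loss through any mechanism counts as activity. Pre-formed complex of His-CBF-beta and biotin-RUNX1 (30 nM apiece) is incubated with compound 15 min, then with 50 ng nickel and 50 ng streptavidin beads for 90 min before AlphaScreen detection.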
ALDH1A1 inh: blocks purified human ALDH1A1 activity; Purified ALDH1A1, NADH fluorescence, propionaldehyde substrate; Potency, µM (titrated, usually from 75.3 µM), usual class: inhibitors; 7.3% of 220,000 active; active = well fitted inhibition curve with a large enough effect, not every such curve was filed as active; inconclusive = small, poorly fitted or top-dose-only effect, or another doubt; inactive = no such curve, though single readings can be large or run the other way
HPGD inh: blocks human HPGD enzyme activity. Potency, µM, actives largely listed as inhibitors. 4.3% of 150,000 active. P15428. purified HPGD, NADH fluorescence kinetic, PGE2 substrate; active = well fitted inhibition curve with a large enough effect, not every such curve was filed as active; inconclusive = small, poorly fitted or top-dose-only effect, or another doubt; inactive = no such curve, though single readings can be large or run the other way
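20 nM HPGD preincubated 15 min at room temperature with compound in 50 mM Tris-HCl pH 8, 0.01% Tween 20. Started with 1 mM NAD+ and 30 uM prostaglandin E2; NADH fluorescence (360/450 nm) read 5 times over 30-s intervals, last minus first.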
HTT aggregate: reduces HttQ103-GFP aggregates in PC12 cells; PC12 HttQ103-GFP aggregates, Acumen cytometry, 40 h; Potency, µM (titrated, usually from 46.1 µM), hits mostly inhibitors; 1.1% of 220,000 active; AID 1688; note: nearly all actives have a fitted effect of over 60% in size
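Compounds (qHTS titration) were added to PC12 cells expressing an ecdysone-driven HTT exon 1 Q103–GFP fusion after induction with 100 nM tebufenozide. Aggregate formation was measured as GFP objects in cell lysates.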
HTT ATP protect: Huntington cell model cytoprotection by ATP luminescence; PC12 HTT-Q103 induced, cytoprotection, ATP luminescence, 40 h; Potency, µM (series often up to 56.4 µM), most hits filed as activators; 0.14% of 230,000 active; note: nearly all actives have a fitted effect of over 45% in size
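PC12 cells with ecdysone-inducible HTT exon 1 Q103-GFP, induced with 100 nM tebufenozide and co-treated with library compounds in a dose series (1536-well, 1500 cells/well). Cytoprotection read as ATP content by ATPlite luminescence.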
PNC inhibitor: perinucleolar compartment assembly inhibition; PC3M PTB-GFP, PNC prevalence imaging, 16 h; active compounds read low; activity change (PNC), negative = inhibition, % at 10 µM; 3.1% of 140,000 active;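 active = readout at or below -70, meaning at least 70% loss of cells showing the perinucleolar compartment, a nuclear body marking cancer cells; inconclusive = readout between -30 and a set limit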
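PC3M cells stably expressing PTB-GFP, 750–1000 cells/well, treated 16 h at 37 °C with compound (23 nl of library stock), in duplicate. After paraformaldehyde fixation and Hoechst stain, imaged at 20x; PNC prevalence scored by image analysis.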
Each line names hits and unclear results; the compound was inactive in the other large screens. Unless noted, calls come from the whole dose curve; as a rule, active = well fitted curve in the direction sought with a large enough effect; inconclusive = small, poorly fitted or top-dose-only effect, or another doubt; inactive = no such curve, though single readings can be large; an effect the other way counts as inactive or inconclusive.

Cc1ccc2cc(CN(CC3CCCO3)C(=S)NCc3ccco3)c(=O)[nH]c2c1C (centres undefined)	ALDH1A1 inh 22µM, PNC inhibitor inconclusive
C=C(C)C(N)=O	none (no result: HTT aggregate, PNC inhibitor)
Cc1noc(C)c1CSc1nc2ccccc2c(=O)n1-c1ccccc1	ALDH1A1 inh 4.5µM
Cc1oc(-c2cccs2)nc1CN1CCC(CO)(CCOc2ccccc2)CC1	none (no result: HPGD inh, PNC inhibitor)
Cc1cc(C)nc(-n2c(Nc3ccccc3)cc(=O)c3c(C)n(-c4ccccc4)c(=O)nc32)n1	none (no result: CBFb RUNX1 block, ALDH1A1 inh, HPGD inh, HTT aggregate, PNC inhibitor)
O=C(CN1CCCC1=O)NC1C2CC3CC(C2)CC1C3 (centres undefined)	none
Cn1c(=O)c(-c2ccc(F)cc2)nc2cnc(Nc3ccccc3)nc21	none (no result: CBFb RUNX1 block, HPGD inh, HTT aggregate, PNC inhibitor)
O=[N+]([O-])c1ccc(N2CCOCC2)cc1N1CCCCC1	ALDH1A1 inh 5.62µM (no result: HPGD inh, PNC inhibitor)
CC(C)C[C@H](NC(=O)CNC(=O)[C@H](C)NC(=O)[C@H](CC(C)C)NC(=O)[C@H](CCCNC(=N)N)NC(=O)[C@H](Cc1cnc[nH]1)NC(=O)[C@@H](NC(=O)[C@@H](NC(=O)[C@@H]1CSSC[C@H](NC(=O)[C@@H](N)CO)C(=O)N[C@@H](CC(N)=O)C(=O)N[C@@H]([C@@H](C)O)C(=O)N[C@@H](C)C(=O)N[C@@H]([C@@H](C)O)C(=O)N1)C(C)C)[C@@H](C)O)C(=O)N[C@@H](CC(C)C)C(=O)N[C@@H](CO)C(=O)N[C@@H](CCCNC(=N)N)C(=O)N[C@@H](CO)C(=O)NCC(=O)NCC(=O)N[C@H](C(=O)N[C@H](C(=O)N[C@@H](CCCCN)C(=O)N[C@@H](CC(=O)O)C(=O)N[C@@H](CC(N)=O)C(=O)N[C@@H](Cc1ccccc1)C(=O)N[C@H](C(=O)N1CCC[C@H]1C(=O)N[C@H](C(=O)N[C@@H](CC(N)=O)C(=O)N[C@H](C(=O)NCC(=O)N[C@@H](CO)C(=O)N[C@@H](CCCCN)C(=O)N[C@@H](C)C(=O)N[C@@H](Cc1ccccc1)C(N)=O)C(C)C)[C@@H](C)O)C(C)C)C(C)C)C(C)C	none (no result: ALDH1A1 inh, HPGD inh, HTT aggregate, HTT ATP protect, PNC inhibitor)
CN1C(=S)SC(C)(C)C1/[N+]([O-])=C/c1cccnc1 (centres undefined)	PNC inhibitor inconclusive
Cn1c(=O)c2c(nc(CN3CCN(C(=O)c4ccco4)CC3)n2Cc2ccc(F)cc2)n(C)c1=O	ALDH1A1 inh 20µM
COc1ccc(C2C=C(C34CC5CC(CC(C5)C3)C4)NC(=S)N2)cc1OC (centres undefined)	ALDH1A1 inh 7.9µM
O=C(Cc1ccccc1)N1CCN=C1SCc1ccc([N+](=O)[O-])cc1	PNC inhibitor -90 (no result: HPGD inh)
Cc1ccc(-c2[nH]nc3c2C(c2ccoc2)C(C#N)=C(N)O3)cc1C (centres undefined)	PNC inhibitor inconclusive
COC(=O)c1ccc(C(NC(=O)OCc2ccccc2)/C(F)=C/[C@@H](C)C(=O)N(C)Cc2cccnc2)cc1 (some centres undefined)	ALDH1A1 inh inconclusive (no result: HTT aggregate, PNC inhibitor)
Cn1c(-c2c(N)n(CCc3ccccc3)c3nc4ccccc4nc23)nc2ccccc21	CBFb RUNX1 block inconclusive
Cc1cc(C2=NNC(=NC3CC3)SC2)c(C)n1-c1ccccc1F	ALDH1A1 inh 8.9µM, HPGD inh inconclusive (no result: HTT ATP protect)
N/C(=N\OC(=O)N1c2ccccc2Sc2ccccc21)c1ccccc1	HPGD inh 17.8µM, PNC inhibitor inconclusive
COCCn1c(=O)c2cc3c(=O)n(CCOC)c(=O)c3cc2c1=O	ALDH1A1 inh 18µM
O=C(Nc1ccc(Cn2nnc3ccccc32)cc1)c1ccco1	none
CSCCOC(=O)C1=C(C)Nc2ccc(C)cc2S1	ALDH1A1 inh 14.1µM, HTT ATP protect inconclusive, PNC inhibitor inconclusive
CC1OC(Nc2cccc3ccccc23)C(O)C(O)C1O (centres undefined)	ALDH1A1 inh inconclusive, HPGD inh inconclusive
CCOC(=O)c1c(C)[nH]c(C(=O)C(C)Cl)c1C (centres undefined)	ALDH1A1 inh 22µM (no result: HPGD inh, PNC inhibitor)
O=C(Cc1ccccc1)NCC1CCCO1 (centres undefined)	none
N#C/C(=C\c1ccc(-c2ccccc2)o1)C(=O)Nn1cnnc1	HPGD inh 16µM
COc1ccc(S(=O)(=O)Nc2cc(C(=O)NC(C)C)ccc2N2CCOCC2)cc1	ALDH1A1 inh 0.79µM
COCCn1nc2cc(C(=O)NCC34CC5CC(CC(C5)C3)C4)ccc2c1OC	ALDH1A1 inh inconclusive, HPGD inh inconclusive
Cn1ccc(=S)c2ccccc21	ALDH1A1 inh 7.1µM (no result: HPGD inh, PNC inhibitor)
Cc1ccc(-n2c(N)c(C(=O)N3CCN(C)CC3)sc2=S)cc1	ALDH1A1 inh 22µM, HPGD inh 11µM, PNC inhibitor inconclusive
COC(=O)N/N=C\c1c(C)nn(-c2ccccc2)c1Cl	none
COC(=O)c1c(NC(=O)C2SC(=NC3CCCCC3)C(C(N)=O)=C2N)sc2c1CCCC2 (centres undefined)	PNC inhibitor inconclusive
Cc1cc(S(=O)(=O)NC2CCCCC2)ccc1OCC(=O)NCc1ccccn1	ALDH1A1 inh inconclusive, HPGD inh 15.8µM
CC(C)c1ccc(C(O)P(=O)(OC2CCCCC2)OC2CCCCC2)cc1 (centres undefined)	none (no result: ALDH1A1 inh, HPGD inh, PNC inhibitor)
S=c1nc[nH]c2c1sc1nc(-c3ccccc3)c3c(c12)CCCC3	ALDH1A1 inh 2.5µM
O=C(Oc1ccc(C(=S)N2CCOCC2)cc1Br)c1cc(Cl)ccc1Cl	none

Source: PubChem BioAssay (National Center for Advancing Translational Sciences (NCATS))
